Only some compounds are listed: those with a hit (about 4.6% of all), similar ones and a draw of the others.
TRHR enhancer – allosterically enhances the human TRH receptor; AID 493056; enhancement, % at 2 µM; P34981; actives 0.66% (n = 360,000); TRHR cells, fluo-8 calcium fluorescence, EC20 TRH enhancement; in the data active = enhancement above about 30%; also: 0% is about no effect
Target sequence (P34981 whole entry, looked up): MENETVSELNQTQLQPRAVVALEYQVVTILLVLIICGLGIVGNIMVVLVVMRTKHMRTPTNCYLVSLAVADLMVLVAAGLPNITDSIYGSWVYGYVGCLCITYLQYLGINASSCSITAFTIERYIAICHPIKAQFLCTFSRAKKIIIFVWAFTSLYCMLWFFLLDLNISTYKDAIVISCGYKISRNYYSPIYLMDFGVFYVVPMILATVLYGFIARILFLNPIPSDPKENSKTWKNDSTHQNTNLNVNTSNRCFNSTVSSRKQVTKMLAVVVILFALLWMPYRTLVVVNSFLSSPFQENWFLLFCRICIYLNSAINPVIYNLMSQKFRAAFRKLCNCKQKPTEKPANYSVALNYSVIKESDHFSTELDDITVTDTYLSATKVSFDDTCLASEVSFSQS
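TRHR-expressing cells loaded with fluo-8 calcium dye were read kinetically (ex 480/em 530) during compound addition, then stimulated with an EC20 of TRH (10 nM final). Enhancement of the Gq-mediated intracellular calcium response was scored.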
TRHR agonist – activates the human TRH receptor | activation, % at 2 µM | TRHR cells, calcium flux fluo-8, FDSS agonist mode | AID 493084 | actives 0.18% (n = 360,000) | P34981; also: 0% is about no effect
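TRHR-expressing cells, plated overnight in medium with 10% serum, were loaded with fluo-8 calcium dye at room temperature. After a 10 s baseline, library compound was pin-added and calcium release was recorded kinetically (ex 480/em 530) as agonist response.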
D1 antag – blocks dopamine activation of the human D1 receptor; P21728; HEK293 TREx D1 cells, calcium flux, dopamine EC80; hits give low values; activity change, negative = inhibition, % at 10 µM; actives 3.2% (n = 360,000); in the data active = activity change below about -30%; also: % is scaled to controls: 0 for no effect and ±100 for the full control effect
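Tetracycline-induced HEK293 T-REx cells with force-coupled D1 receptor were loaded with a no-wash calcium dye. Compound was added after a 10 s baseline and read kinetically for 180 s; EC80 dopamine was then added and calcium flux followed another 180 s.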
D1 ag – activates the human D1 dopamine receptor | HEK293 T-REx D1 cells, calcium flux, agonist mode | activation, % at 2 µM | actives 1% (n = 360,000) | P21728; also: 0% is about no effect
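Inducible HEK293 T-REx D1 cells, force-coupled to calcium signalling, were plated at 4000 cells/well with tetracycline and held overnight at 30 C. After no-wash calcium dye loading, compound-evoked calcium rise over 180 s flagged agonists.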
D1 PAM – potentiators of human D1 dopamine receptor | HEK293 TREx D1 cells, calcium flux, dopamine EC20 potentiation | potentiation, % at 10 µM | actives 0.036% (n = 360,000); in the data active = potentiation above about 30%; also: 0% is about no effect
Numbers without * were called inactive; / = no result shown; ! = repeats disagree. Rule as the data show it, unless noted: active = activation above about 30%; inactive = the rest.

SMILES	TRHR enhancer	TRHR agonist	D1 antag	D1 ag	D1 PAM
C=CCN=C1S/C(=C\c2ccc(Cl)cc2)C(=O)N1CC=C	2.2	0.4	-22.0	4.1	-6.2
CC[N+](CC)(CC)CC(=O)Nc1ccc(SC(F)F)cc1	0.1	-1.3	9.2	0.4	0.2
C/C(=N\NS(=O)(=O)c1ccc([N+](=O)[O-])cc1)c1ccc2c(c1)OCO2	2.1	-0.7	-30.9*	4.8	11.1
CC(=O)Nc1ccc(NC(=O)C(C)OC(=O)c2cccs2)cc1 (stereo unspecified)	-1.3	0.2	-37.4*	0.5	-13.1
O=[N+]([O-])c1cc(C(F)(F)F)cc([N+](=O)[O-])c1N1CCN(S(=O)(=O)c2ccccc2)CC1	-1.3	0.2	-32.3*	1.4	-4.2
C/C(=N\N=C1\NC(=O)CC(C(=O)O)S1)c1ccc(F)cc1 (stereo unspecified)	2.4	0.0	2.4	2.9	-4.2
CC1CCN(C(=O)c2cc(-c3ccc4c(c3)OCO4)on2)CC1	6.0	-1.9	-33.2*	2.8	5.7
CCOc1ccc(C(=O)Nc2onc3c2CCCC3)cc1	2.0	-0.1	-13.4	-2.5	-1.4
CCOc1ccccc1NC(=O)CCc1c(C)nc2c(c(C)nn2-c2ccccc2)c1C	-2.5	0.8	3.1	0.7	2.9
COc1c(CC=C(C)C)cc(C2CC(=O)c3c(O)cc(O)cc3O2)cc1CC=C(C)C (stereo unspecified)	33.0*	0.0	-13.1	2.6	-8.3
Nc1ccc(NC(=O)NC2CCCCC2)cc1[N+](=O)[O-]	-11.8	-2.5	-77.3*	0.6	-3.0
CCCCOc1ccc(S(=O)(=O)Nc2cccnc2)cc1	-3.1	0.5	-36.6*	23.0	-0.8
CC(=O)N1c2ccc(S(=O)(=O)N(C)CC(=O)N(Cc3ccccc3)C(C)C)cc2CC1C (stereo unspecified)	24.7	-0.6	-7.4	1.6	-5.2
COc1ccc(NC(=O)c2ccc(Cl)nc2)cc1S(=O)(=O)N1CCOCC1	-1.4	1.9	-15.1	4.3	-0.2
COc1ccc(Cn2cc(C(=O)c3ccc(C)c(C)c3)c(=O)c3ccccc32)cc1	2.8	0.2	-11.0	7.4	5.1
CCOC(=O)c1c(C)[nH]c(C)c1S(=O)(=O)N1CCCC(C(=O)NCc2ccc(N(C)C)cc2)C1 (stereo unspecified)	-2.5	-0.3	-31.1*	2.8	-4.3
O=C(Nc1cccnc1)C1=NN(C2CCS(=O)(=O)C2)C(=O)CC1 (stereo unspecified)	38.7*	-0.2	-22.7	0.8	-6.5
O=C(NCCCl)c1ccc(OCc2ccccc2)cc1Cl	-1.1	0.9	-9.7	57.5*	-5.3
CC(C)CCNC(=O)C1CC(c2ccc(C(F)(F)F)cc2)=NO1 (stereo unspecified)	-2.5	-0.4	-42.0*	31.7*	-4.3
CCCNC(=O)C/C(C)=N/NC(=O)COc1ccc(C)cc1Br	19.6	-0.1	-6.6	20.5	3.0
O=[N+]([O-])c1ccc(-c2ccc(/C=N/Nc3nc(N4CCCC4)nc(N4CCCC4)n3)o2)cc1	-6.5	17.8	17.5	76.1*	-2.0
O=C(NC1CC1)c1cc(-c2ccc(Br)cc2)nc2ccccc12	-0.1	-0.4	42.6	5.7	/
COC(=O)C1=NN(C(=O)c2cccc(Cl)c2)C(O)(C(C)(C)C)C1 (stereo unspecified)	5.8	5.6	-15.2	31.1*	-7.3
O=C(c1c[nH]c2ccccc12)C(Cl)c1ccccc1 (stereo unspecified)	5.1	-1.9	-38.9*	18.2	-0.7
CN(C)C(=O)N1CCC(C(=O)NCc2ccccc2)CC1	34.4*	-0.1	-18.2	2.8	-2.0
SMILES	TRHR enhancer	TRHR agonist	D1 antag	D1 ag	D1 PAM
O=C(c1cc(-c2ccc(Cl)c(Cl)c2)on1)N1CCN(c2ccccc2)CC1	-5.0	0.1	-31.1*	5.6	-6.5
CCc1cccc(C)c1NC(=O)Cn1nc(C)c2nn(-c3ccc(Cl)cc3)c(C)c2c1=O	-3.2	-0.3	-8.8	3.9	-4.4
COC(=O)C1=C(C)N(Cc2ccco2)C(=O)N[C@H]1c1ccc(Br)cc1	1.7	1.0	28.2	-0.5	-1.8
COc1ccccc1CNCC(O)(c1ccc(F)cc1)c1ccc(F)cc1	-8.2	1.1	-51.9*	2.2	-10.3
CCn1c(C(=O)NCc2ccccc2)cc2sc(Cl)cc21	16.9	-0.4	-12.7	12.9	-6.5
CCC(=O)Nc1ccc(S(=O)(=O)N2CCc3ccccc32)cc1	7.1	0.3	-40.8*	8.4	-8.4
O=C(COc1ccc2ccc(=O)oc2c1)N1CC[C@@]2(O)CCCC[C@H]2C1	-3.2	0.1	-49.1*	0.4	-9.6
c1ccc(-c2nn3c(Cn4cnc5ccccc54)nnc3s2)cc1	15.3	-0.9	-33.4*	4.0	-11.1
Cc1cc(C)c(S(=O)(=O)N2CCCCC2)cc1N(C)S(=O)(=O)c1ccc(Cl)cc1	-3.8	-0.2	-30.6*	2.6	3.5
O=C(Cc1cccs1)Nc1ccc(Cl)c(S(=O)(=O)N2CCOCC2)c1	-1.3	0.4	-33.4*	15.3	1.2
CC(=O)c1c(C)[nH]c(C(=O)COc2cc(C)ccc2C(C)C)c1C	-4.0	-0.2	-36.3*	18.8	-14.9
CCN(CC)c1ccc(NS(=O)(=O)c2cc(-c3onc(C)c3C)ccc2OC)c(C)c1	1.1	0.1	17.0	2.3	-1.1
Cc1cc(C(=O)CSc2n[nH]c(N)n2)c(C)n1-c1ccc2c(c1)OCO2	1.6	0.0	-39.6*	0.8	-0.1
Cc1ccc(NC(=O)CSc2nnc(-c3ccc([N+](=O)[O-])cc3)o2)c(C)c1	1.8	-0.4	-3.8	50.6*	-0.1
Cc1cc(C(F)(F)F)nn1Cc1n[nH]c(=S)n1-c1ccc(Cl)cc1	3.2	0.3	-11.8	0.8	-0.5
O=C(O)CCCC(=O)Nc1cccc2cccnc12	6.8	0.6	-94.8*	-0.1	-7.6
Cc1ccc(NC(=O)CSc2nc3c([nH]c4ccccc43)c(=O)n2C)cc1	-1.3	-0.2	-33.4*	-0.9	-0.5
Cc1c(NC(=O)c2cc3c(s2)-c2ccccc2OC3)cccc1[N+](=O)[O-]	13.1	0.9	-39.7*	2.8	-8.0
CC(C)CCNCC(O)CON=C1c2ccccc2-c2ccccc21 (stereo unspecified)	4.6	-0.6	8.1	49.6*	3.9
COC(=O)c1sccc1S(=O)(=O)N1CCN(c2cc(Cl)ccc2C)CC1	3.8	0.2	1.5	5.3	0.8
COc1ccc(C(CCN2CCCC2)c2c(O)cc(OC)cc2OC)cc1 (stereo unspecified)	5.3	0.3	-10.6	6.2	-1.7
CC(=O)c1ccc(N2CCN(C(=O)c3cn(C)c(=O)c4c3c3ccccc3n4C)CC2)cc1	-0.3	3.8	16.0	10.9	0.8
Clc1cccc(Nc2ncnc3c2cnn3-c2ccccc2)c1	5.7	-1.1	-55.2*	6.1	-15.3
Nc1ccc(S(=O)(=O)NC2(C(F)(F)F)NC(=O)N(c3cccc(Cl)c3)C2=O)cc1 (stereo unspecified)	-5.4	0.7	-5.7	0.1	-4.3
CN1CCN(C(=O)CCCOc2ccc(Cl)cc2Cl)CC1	-0.5	-0.4	-8.6	5.0	-9.7

Compound activity as filed in PubChem.
